PubChem BioAssay
Active and inactive are the calls of the source. The rule behind the calls is not given here.

biological target: Pantothenate synthetase (Mycobacterium tuberculosis (strain ATCC 25618 / H37Rv)) (UniProt P9WIL5); experiment: Coupled enzyme confirmation of inhibitors against recombinant Mtb PanC (AID 375); details: coupled enzyme assay; at 10 µM, hits give high values;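 note: 0% = full reaction with vehicle and 100% = no enzyme background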
Sequence (P9WIL5 whole entry, looked up): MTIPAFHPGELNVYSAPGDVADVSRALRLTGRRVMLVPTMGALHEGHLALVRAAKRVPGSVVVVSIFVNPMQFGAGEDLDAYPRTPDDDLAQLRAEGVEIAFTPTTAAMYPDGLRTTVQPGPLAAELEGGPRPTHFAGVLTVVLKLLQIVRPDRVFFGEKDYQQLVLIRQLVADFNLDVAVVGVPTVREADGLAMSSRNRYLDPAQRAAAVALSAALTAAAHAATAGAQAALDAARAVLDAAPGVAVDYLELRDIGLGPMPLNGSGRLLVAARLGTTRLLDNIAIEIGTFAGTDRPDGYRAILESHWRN

Row | SMILES | inhibition
1 | O=C(O)C1C2C=CC3(CN(C4CCCC4)C(=O)C13)O2 (stereo not given) | 4% (inactive)
2 | CCCOc1ccc(C2C(C(=O)OC)=CN(CCOC)C=C2C(=O)OC)cc1 | 1% (inactive)
3 | COc1ccccc1CN1C(=O)CCC1(C)C(=O)NC1CCCCCC1 (stereo not given) | 8% (inactive)
4 | COc1ccc2cc([C@H](C)C(=O)O)ccc2c1 | 0% (inactive)
5 | c1ccc(-n2ncc3c(N4CCCCC4)ncnc32)cc1 | 0% (inactive)
6 | COc1cc(S(=O)(=O)NC2CCCCC2C)ccc1Cl (stereo not given) | 0% (inactive)
7 | CC1(C)Cc2c(sc3c2C2=NCCN2C=N3)CS1 | 3% (inactive)
8 | CCN(CC)C(=O)Oc1ccc(NC(C)=O)cc1 | 0% (inactive)
9 | COc1ccc(S(=O)(=O)N2CCC(C(=O)Nc3c(F)cccc3F)CC2)cc1 | 2% (inactive)
10 | CCOC(=O)c1sc(C)c2c1NC(C)(c1cccs1)NC2=O (stereo not given) | 4% (inactive)
11 | Cc1ccc2[nH]c(=O)c(C(c3nnnn3CCc3ccccc3)N3CCOCC3)cc2c1 (stereo not given) | 6% (inactive)
12 | CCC(=O)c1ccc(O)cc1 | 0% (inactive)
13 | O=C(O)CCC(=O)Nc1nc(-c2ccccc2)cs1 | 0% (inactive)
14 | O=C(NCCCN1CCN(CCCNC(=O)c2ccc(F)cc2)CC1)c1ccc(F)cc1 | 0% (inactive)
15 | Cn1c(CNc2nc(-c3ccccc3)cs2)nnc1SCC(=O)N1CCc2ccccc21 | 0% (inactive)
16 | O=C(Nc1ccc2nn(-c3ccccc3)nc2c1)c1ccc(Br)o1 | 0% (inactive)
17 | O=C(Cn1c(=O)sc2ccccc21)NCCOc1ccccc1F | 0% (inactive)
18 | Cc1cc(NC(=O)CCC(=O)N(CC2CCCO2)C(C(=O)NC2CCCC2)c2ccccc2C)no1 (stereo not given) | 0% (inactive)
19 | CCOc1ccc(-n2cc(C(=O)Nc3cccc(C)n3)c3cc(OC)c(OC)cc3c2=O)cc1 | 1% (inactive)
20 | Cc1cccc(NC(=O)c2oc3c(c2C)C(=O)CC(C)(C)C3)n1 | 9% (inactive)

Row | SMILES | inhibition
21 | O=c1cc(CN2CCN(c3ccc(F)cc3)CC2)nc2sccn12 | 0% (inactive)
22 | CCC(CC)C1C(C#N)=C(N)Oc2n[nH]c(C)c21 (stereo not given) | 0% (inactive)
23 | CCOc1ccccc1N1Cc2cc(C)c(C)cc2C1 | 0% (inactive)
24 | Cc1nnc(SCC(=O)Nc2cc(C(F)(F)F)ccc2N2CCOCC2)o1 | 0% (inactive)
25 | Cc1ccc(NC(=O)CSc2nnc(-c3ccccn3)n2C)cc1 | 1% (inactive)
26 | O=C(Nc1ccccc1C(=O)N1CCOCC1)C1CCC(=O)N1C1CCCC1 (stereo not given) | 1% (inactive)
27 | N#CC1=C(N)N(c2ccc(Oc3ccccc3)cc2)C(=O)C1 | 2% (inactive)
28 | CCc1ccc(N2CC(C(=O)OCC(=O)Nc3cc(C)on3)CC2=O)cc1 (stereo not given) | 0% (inactive)
29 | Cc1oc(-c2ccc(Cl)cc2)nc1CS(=O)CC(=O)NCCCN(C)C1CCCCC1 (stereo not given) | 0% (inactive)
30 | COC(=O)C1CCN(C(=O)CN2C(=O)NC(CCc3ccccc3)C2=O)CC1 (stereo not given) | 0% (inactive)
31 | Cc1cc(NC(=O)CCOc2ccccc2)no1 | 0% (inactive)
32 | Cc1c(C(=O)O)sc2nc3n(c(=O)c12)CCC(C)CC3 (stereo not given) | 2% (inactive)
33 | CCOC(=O)C1CCN(Cc2ccc(OC)c(C)c2OC)CC1 | 0% (inactive)
34 | CCC(=O)N1CCN(c2nc(-c3ccccc3)c3c(c2C#N)CCCC3)CC1 | 4% (inactive)
35 | Cc1ccc(S(=O)(=O)c2cc3c(=O)n4ccccc4nc3n(CC3CCCO3)c2=N)cc1C (stereo not given) | 0% (inactive)
36 | CN1CCN(CCCN2c3ccccc3Sc3ccc(C(F)(F)F)cc32)CC1 | 1% (inactive)
37 | Cc1ccc(NC2=NC3(CCCCC3)N=C(N)N2)c(C)c1 | 3% (inactive)
38 | O=C(Nc1cccc(C(F)(F)F)c1)c1ccco1 | 0% (inactive)
39 | COc1ccc(-n2ccnc2SCC(=O)NCc2ccc3c(c2)OCO3)cc1 | 1% (inactive)
40 | Cc1ccc(S(=O)(=O)CC(=O)N2CCCCCC2)cc1 | 0% (inactive)
